Assay [1] is described as follows: ATG_XTT_Cytotoxicity: Cytotoxicity Assessment in the Attagene TRANS-FACTORIAL HepG2 Assay (AID 2283584).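 As to AC50: XTT signal for cell number as viability in transfected HepG2 cells; cells exposed to compound for 24 h before reading; active means loss of viability signal versus DMSO baseline.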 Put shortly: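 HepG2 cells transiently transfected with GAL4-UAS multiple reporter units, dosed 24 h; cytotoxicity read by XTT as loss of signal versus DMSO baseline.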
In assay [2] the target is Cellular tumor antigen p53 (Homo sapiens) (UniProt P04637). Put plainly: TOX21_p53_BLA_p2_ratio: Tox21 HCT-116 p53 Agonism Beta-lactamase Assay, Ratio, Phase 2 (AID 2283592). Put shortly:
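First, HCT116 reporter cells settle for 5 h at 37C. Next, DMSO compound solutions are pinned in (217-fold dilution) and left 16 h. Finally, CCF4-AM substrate is loaded 2 h at room temperature and the 460/530 nm ratio read.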

A short description of assay [3]: TOX21_p53_BLA_p3_viability: Viability Assessment in the Tox21 HCT-116 p53 Agonism Beta-lactamase Assay, Phase 3 (AID 2283593).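 Also: cells exposed to compound for 16 h before reading.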 Put shortly:
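HCT116 cells, 4000/well, dosed 5 h after plating by pin transfer (217-fold dilution from DMSO stock) and incubated 16 h at 37C, 5% CO2. Viability read as ATP luminescence with CellTiter-Glo after 30 min at room temperature.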

The target of assay [4] is Cellular tumor antigen p53 (Homo sapiens) (UniProt P04637). In words: TOX21_p53_BLA_p3_ratio: Tox21 HCT-116 p53 Agonism Beta-lactamase Assay, Ratio, Phase 3 (AID 2283596). Put shortly:
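Cells were seeded at 4000/well, rested 5 h at 37C, then dosed with DMSO compound solutions (217-fold dilution) for 16 h. CCF4-AM substrate was loaded for 2 h at room temperature, and the 460/530 nm emission ratio was fitted for gain of signal versus DMSO.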

Assay [5] is described as follows: TOX21_p53_BLA_p4_viability: Viability Assessment in the Tox21 HCT-116 p53 Agonism Beta-lactamase Assay, Phase 4 (AID 2283597).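 Also: hits lower the luminescence signal meaning cytotoxicity.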 Put shortly:
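4000 HCT116 cells per well; 5 h attachment; compounds from DMSO, 217-fold dilution; 16 h at 37C. Then CCF4-AM, 2 h RT, followed by CellTiter-Glo, 30 min RT, luminescence. Decrease = cytotoxicity.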

Assay [6] concerns the target Cellular tumor antigen p53 (Homo sapiens) (UniProt P04637). In words: TOX21_p53_BLA_p5_ratio: Tox21 HCT-116 p53 Agonism Beta-lactamase Assay, Ratio, Phase 5 (AID 2283599). Put shortly: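 HCT-116 p53-bla cells (4000/well) plated 5 h, dosed with compound (217-fold DMSO dilution) for 16 h at 37 C; CCF4-AM substrate 2 h at room temperature. Activity is the 460/530 nm emission ratio (405 nm excitation), fitted in gain-of-signal direction versus DMSO.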

The nature of assay [7]: TOX21_p53_BLA_p5_viability: Viability Assessment in the Tox21 HCT-116 p53 Agonism Beta-lactamase Assay, Phase 5 (AID 2283600). Put shortly: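 Decreased CellTiter-Glo luminescence denotes lost viability. Exposure: 16 h at 37C, 5% CO2, with compounds from DMSO stocks diluted 217-fold in wells of 4000 cells.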
Assay [8] is described as follows: TOX21_p53_BLA_p2_viability: Viability Assessment in the Tox21 HCT-116 p53 Agonism Beta-lactamase Assay, Phase 2 (AID 2283591).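 Also: actives lower the ATP signal meaning cytotoxicity.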 Put shortly:
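HCT116 p53-bla cells, 4000/well, dosed after 5 h plating (217-fold dilution of DMSO stocks) and incubated 16 h at 37C. Viability taken as cellular ATP by CellTiter-Glo luminescence after 30 min RT; signal loss marks cytotoxicity.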

The target of assay [9] is Cellular tumor antigen p53 (Homo sapiens) (UniProt P04637). Put plainly: TOX21_p53_BLA_p4_ratio: Tox21 HCT-116 p53 Agonism Beta-lactamase Assay, Ratio, Phase 4 (AID 2283601). Put shortly: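 HCT-116 p53 beta-lactamase reporter cells (4000/well) preincubated 5 h, then compound (217-fold dilution of DMSO stock) for 16 h at 37C. CCF4-AM substrate added 2 h at room temperature; 460/530 nm emission ratio fitted upward versus DMSO.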

Data on 24 compounds can be found in PubChem BioAssay (EPA / NIEHS).

Several values for one entry are separate records, joined by “and”; a condition that tells them apart may be missing. Equal entries are not always repeated. Inconclusive results are not listed. Activity calls are given as the source filed them. The calls were made as follows: active = hit-call score of the fitted dose curve at least 0.9, where 1 is the maximum; inconclusive = response in the unintended direction; inactive = score below 0.9.

Chain of Cellular tumor antigen p53 (Homo sapiens) (P04637 whole entry, looked up): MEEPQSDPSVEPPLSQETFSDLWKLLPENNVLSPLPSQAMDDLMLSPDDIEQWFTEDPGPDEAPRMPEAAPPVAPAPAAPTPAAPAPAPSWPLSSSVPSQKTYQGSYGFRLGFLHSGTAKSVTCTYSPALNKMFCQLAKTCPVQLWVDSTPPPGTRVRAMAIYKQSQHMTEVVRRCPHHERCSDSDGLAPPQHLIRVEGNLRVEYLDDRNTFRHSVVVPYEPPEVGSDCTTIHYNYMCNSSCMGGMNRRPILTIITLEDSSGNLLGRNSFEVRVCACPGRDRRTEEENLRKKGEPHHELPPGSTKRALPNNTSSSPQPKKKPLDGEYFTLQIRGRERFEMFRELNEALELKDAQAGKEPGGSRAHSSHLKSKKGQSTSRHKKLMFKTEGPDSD

Consider `CC(C)OCCO`, for which the compound was classed as inactive in assay [1], in assay [2], in [3], in assay [4], in assay [5] and in assay [6]. In addition, in assay [7], the result was inactive.
`O=CN1CCOCC1`: the call in assay [1], in [8], in assay [2], in [6] and in assay [9] was inactive.
Take `Cc1ccc(N)c(S(=O)(=O)O)c1`: the outcome in assay [1], in assay [8], in assay [3], in [6], in [7] and in [9] was inactive.
Turning to `O=C1c2ccccc2C(=O)c2c(O)ccc(O)c21`, the call in assay [1], in assay [8], in assay [2], in assay [4], in assay [5] and in assay [6] was inactive. The outcome in [9] was inactive.
For the compound `C=CCOC(=O)CCCCCC`, the compound was classed as inactive in assay [1], in [8], in assay [5] and in assay [9].
Turning to `CCOC(=O)[C@@H](C)Oc1ccc(Oc2nc3ccc(Cl)cc3o2)cc1`, the result in assay [1], in assay [8], in assay [2], in assay [4] and in [6] was inactive.
For `C[C@H](CCC(=O)NCC(=O)O)[C@H]1CC[C@H]2[C@@H]3[C@H](O)C[C@@H]4C[C@H](O)CC[C@]4(C)[C@H]3C[C@H](O)[C@]12C`, the compound was called inactive in [1], in assay [8], in assay [4], in assay [5], in assay [6] and in [7]. Also, in assay [9], the result was inactive.
Regarding `Cc1c(C2(c3cc(Br)c(O)c(Br)c3C)OS(=O)(=O)c3ccccc32)cc(Br)c(O)c1Br`, the result in assay [1], in assay [8], in assay [4] and in assay [9] was inactive. The AC50 – broadly, the concentration at which the activity in the assay is half-maximal – in assay [3] is 37.1 µM (active); in assay [5], 28.4 µM (active).
With `CC(C)NCC(O)COc1ccc(CC(N)=O)cc1` (stereo not drawn), the compound was classed as inactive in assay [1], in assay [8], in assay [2], in [6] and in assay [7].
For `C=COCCOCCOC=C`, the result in assay [1], in assay [8], in assay [5] and in [9] was inactive.
Consider `CC=CC=CCOC(=O)C(C)C`, for which the result in assay [1], in assay [8], in assay [3], in assay [4] and in [5] was inactive.
Take `C[Si]1(C)O[Si](C)(C)O[Si](C)(C)O1`: the outcome in [1], in assay [8], in assay [4] and in assay [9] was inactive.
Regarding `C1CCOC1`, the result in assay [1], in assay [8], in [4] and in assay [9] was inactive.
`IC(I)I`: the compound was called inactive in assay [1], in [8], in assay [2], in [5], in assay [6] and in assay [7]. In addition, the outcome in assay [9] was inactive.
With `O=C(O)c1ccc(O)cc1`, the outcome in assay [1], in assay [8], in assay [2], in [4], in assay [5] and in [9] was inactive.
As to `CCCCC(CC)COC(=O)c1ccc(O)cc1` (stereo not drawn), the AC50 in [1] was 100 µM (active) and 121 µM (active); in assay [8], 41.9 µM (active) and 67.8 µM (active); in [2] it was 76.7 µM (active) and 74.7 µM (active); in [4], 72.6 µM (active) and 85.1 µM (active); in [5] it was 72.2 µM (active) and 45.9 µM (active); in [7], 56.6 µM (active) and 66.6 µM (active). Further, the concentration at half-maximal activity (AC50) in [9] was 86 µM (active) and 72.3 µM (active).
For the compound `CC1(C)O[C@@H]2[C@@H](CO[C@@]3(COS(N)(=O)=O)OC(C)(C)O[C@@H]23)O1`, the result in assay [1], in [8], in assay [2], in assay [4], in assay [5] and in [9] was inactive.
`CC(C)CCOC(=O)c1ccccc1`: the call in assay [1], in [8], in [2], in assay [6], in assay [7] and in [9] was inactive.
With `CCCOC(=O)c1c(Cl)c(Cl)c(Cl)c(Cl)c1C(=O)OCCC`, the outcome in assay [1] and in assay [2] was inactive.
Take `CCCCCCCCCCCCCC(=O)OCC(O)CO` (stereo not drawn): the outcome in [1], in assay [8], in [2] and in assay [6] was inactive.
On to `CCCCC(CC)C(=O)OC(C)C` (stereo not drawn), for which the call in assay [1], in assay [8], in assay [2], in assay [4], in assay [6] and in assay [9] was inactive.
Turning to `COc1cc(CCC(C)=O)ccc1O`, the outcome in assay [1], in assay [2] and in assay [3] was inactive.
As for `COC(=O)c1ccc(C)cc1C1=NC(C)(C(C)C)C(=O)N1` (stereo not drawn) (tested in a mixture with another compound), the compound was called inactive in [1], in [8], in [2], in [4], in [5] and in assay [7].
Turning to `Nc1c(Cl)cc(Cl)cc1[N+](=O)[O-]`, the compound was called inactive in assay [1], in assay [8], in assay [2], in [5], in [7] and in assay [9].
